Experimental data from PubChem BioAssay AID725 (NMMLSC, 2007).
In all, about 1,300 compounds went through this assay and fewer than 10 were called active. No rule for the calls is given here. Only a sample is shown.

molecular target: N-formyl peptide receptor 2 (Homo sapiens) (UniProt P25090); experiment: FPRL1 fluorescent ligand binding inhibitors, primary screen, selectivity assay for FPR ligand SAR project, cell-based, flow cytometry, HTS counterscreen (AID 725); settings: FPRL1-expressing cells, stronger effect = higher value, concentration not given here
Sequence (P25090 whole entry, looked up): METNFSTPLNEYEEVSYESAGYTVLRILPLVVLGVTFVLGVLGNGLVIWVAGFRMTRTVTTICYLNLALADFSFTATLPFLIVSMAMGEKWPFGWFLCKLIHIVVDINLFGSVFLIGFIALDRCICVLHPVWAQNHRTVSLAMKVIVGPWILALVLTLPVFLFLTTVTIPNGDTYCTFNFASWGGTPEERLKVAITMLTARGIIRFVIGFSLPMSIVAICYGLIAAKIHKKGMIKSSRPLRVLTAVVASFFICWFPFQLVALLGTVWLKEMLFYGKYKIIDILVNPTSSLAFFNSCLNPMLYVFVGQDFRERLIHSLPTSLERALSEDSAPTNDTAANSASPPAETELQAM

Compound	inhibition
Cc1cc(C)c(NC(=O)CSc2nncn3c2cc2occc23)c(C)c1	12% (inactive)
CCOC(=O)c1c(NC(=O)c2ccccc2C)sc2c1CCC(CC)C2 (stereo unspecified)	-9.3% (inactive)
O=C(C(c1ccccc1)N1Cc2ccccc2C1=O)N1CCCCCC1 (stereo unspecified)	1.9% (inactive)
O=C(CCCC(=O)c1ccccc1)Nc1cc(F)ccc1F	-27.4% (inactive)
CC(C)OC(=O)c1c(NC(=O)C2CCCC2)sc2c1CCCC2	-0.2% (inactive)
O=C(O)CCN1C(=O)C(=O)/C(=C(/O)c2ccccc2)C1c1ccccc1[N+](=O)[O-] (stereo unspecified)	1.1% (inactive)
COc1ccccc1C(CC(=O)NCc1cccs1)n1cccc1 (stereo unspecified)	12% (inactive)
CCc1ccc(Oc2c(C(F)(F)F)oc3c(CN4CCOCC4)c(O)ccc3c2=O)cc1	-5.8% (inactive)
O=C(c1ccc(F)cc1)N(Cc1ccco1)Cc1ccccc1Cl	-1.7% (inactive)
COc1ccccc1C1/C(=C(\O)c2ccccc2)C(=O)C(=O)N1c1ccc(C)c(Cl)c1 (stereo unspecified)	-1.5% (inactive)
CCOC(=O)C(CC)Oc1ccc2c(=O)c(-c3ccc(OC)c(OC)c3)c(C(F)(F)F)oc2c1 (stereo unspecified)	7.8% (inactive)
COc1ccccc1C1SCCN1S(=O)(=O)c1ccc(F)cc1 (stereo unspecified)	11.3% (inactive)
CCOC(=O)c1c(NC(=O)c2ccc(OC)cc2)sc(C)c1C	-3.8% (inactive)
COc1ccccc1-c1c(C)oc2c(CN3CCCCC3C)c(O)ccc2c1=O (stereo unspecified)	-3.9% (inactive)
O=C1C(=O)N(CCN2CCOCC2)C(c2ccncc2)/C1=C(\O)c1ccccc1 (stereo unspecified)	0.7% (inactive)
Cc1cc(C)cc(N2C(=O)CSC2c2ccccc2Br)c1 (stereo unspecified)	-7.5% (inactive)
CCOC(=O)C1NN=C(C(=O)c2ccc(OC)cc2)C1c1ccccc1 (stereo unspecified)	3.5% (inactive)
CCCN(C(=O)[C@H]1[C@@H]2C[C@@H]3[C@H]1C(=O)O[C@@H]3C2)c1ccccc1F	15.9% (inactive)
CCOC(=O)c1c(NC(=O)c2cccs2)sc2c1CCC(C(C)(C)C)C2 (stereo unspecified)	-4.5% (inactive)

Compound	inhibition
COc1ccc(C2C(C(=O)N3CCCC(C)C3)c3ccccc3C(=O)N2C)cc1 (stereo unspecified)	2.3% (inactive)
Cc1cc(C)c(NC(=O)CSc2nncn3c2cc2oc(C)cc23)c(C)c1	13.3% (inactive)
CCOC(=O)Cc1c(C)nc2c(C#N)c(C)[nH]n2c1=O	5.1% (inactive)
Cc1ccc(S(=O)(=O)NC(CC(=O)O)c2cccc(Cl)c2)c(C)c1 (stereo unspecified)	-6.5% (inactive)
O=C(c1ccc(Br)cc1)N(Cc1ccco1)Cc1ccccc1F	27.5% (inactive)
Cc1onc(-c2c(Cl)cccc2Cl)c1C(=O)N1CCCCCC1	-6.1% (inactive)
O=c1c(-c2cccc(Cl)c2)c(C(F)(F)F)oc2c(CN3CCOCC3)c(O)ccc12	3.4% (inactive)
O=C(O)C1CCCCC1C(=O)Nc1ccc(O)cc1 (stereo unspecified)	-4.1% (inactive)
CCC(=O)N1c2ccccc2CC1C(=O)N1CCN(CC)CC1 (stereo unspecified)	5.1% (inactive)
Cc1ccc(C2/C(=C(\O)c3ccc(F)cc3)C(=O)C(=O)N2CCN2CCOCC2)o1 (stereo unspecified)	5.6% (inactive)
O=C1C(=O)N(c2ccc(Br)cc2)C(c2ccc(Br)cc2)/C1=C(/O)c1ccccc1 (stereo unspecified)	0.2% (inactive)
CCOC(=O)c1c(NC(=O)c2ccccc2)sc2c1CCC(C)C2 (stereo unspecified)	-3.5% (inactive)
CCCN(C(=O)[C@H]1[C@@H]2C[C@@H]3[C@H]1C(=O)O[C@@H]3C2)c1ccccc1OCC	9.1% (inactive)
CN1CCC2(CC1)N=C(c1ccccc1)C(=S)N2C(=O)c1ccc(Cl)cc1	-2% (inactive)
Cc1ccc(/C(O)=C2/C(=O)C(=O)NC2c2ccc3c(c2)OCO3)cc1 (stereo unspecified)	1.1% (inactive)
CCOC(=O)c1c(CC(C)C)csc1NC(=O)c1ccccc1F	-1.5% (inactive)
Cc1ccc(C2CC(c3ccccc3)n3ncnc3N2C(=O)c2ccccc2)cc1 (stereo unspecified)	-21.4% (inactive)
CCCCCCc1cc2c(=O)c(-c3nc4ccccc4n3C)c(C(F)(F)F)oc2cc1O	3.9% (inactive)
Cc1ccc(Oc2c(C(F)(F)F)oc3c(CN4CCC(C)CC4)c(O)ccc3c2=O)cc1	-2.8% (inactive)

Compound	inhibition
CCOc1ccc(C2/C(=C(/O)c3ccccc3)C(=O)C(=O)N2c2ccc(C)c(Br)c2)cc1 (stereo unspecified)	1.2% (inactive)
CC(C)CCN(Cc1ccco1)C(=O)c1noc2c1CCCC2	-3% (inactive)
Cc1ccc(N2C(=O)C(=O)/C(=C(\O)c3ccc(Cl)cc3)C2c2cccnc2)cc1Br (stereo unspecified)	4.5% (inactive)
CCOC(=O)COc1ccc2c(=O)c(-c3ccccc3OC)c(C(F)(F)F)oc2c1	-6.1% (inactive)
COC(=O)c1c(NC(=O)c2cccc(Cl)c2)sc2c1CCCC2	4.4% (inactive)
CCc1cc2c(=O)c(-c3ccc4c(c3)OCO4)c(C(F)(F)F)oc2c(CN(C)C)c1O	-3% (inactive)
O=C1O[C@@H]2C[C@H]3C[C@@H]2[C@@H]1[C@H]3C(=O)N1CCc2ccccc21	-14.7% (inactive)
COC(=O)c1c(NC(=O)c2cccs2)sc(C)c1C	1.5% (inactive)
CCOC(=O)c1c(NC(=O)C2C3CCC(O3)C2C(=O)O)sc2c1CCC(CC)C2 (stereo unspecified)	0.3% (inactive)
CCN(CC)C(=O)c1c(NC(=O)c2cccc(C)c2)sc2c1CCCCC2	0.5% (inactive)
Cc1sc(NC(=O)C2C3CCC(O3)C2C(=O)O)c(C(N)=O)c1-c1ccc(C(C)C)cc1 (stereo unspecified)	-4.5% (inactive)
CCOc1ccc(C2/C(=C(/O)c3ccccc3)C(=O)C(=O)N2CC(C)O)cc1 (stereo unspecified)	-1.6% (inactive)
Cc1cccc(N2C(=O)CSC2c2cccc(F)c2)c1 (stereo unspecified)	-31.8% (inactive)
CCCCCCN1C(=O)C(=O)/C(=C(/O)c2ccccc2)C1c1ccc(Br)cc1 (stereo unspecified)	0.8% (inactive)
COc1ccc(C2/C(=C(\O)c3ccc(C)cc3)C(=O)C(=O)N2CCN2CCOCC2)c(OC)c1 (stereo unspecified)	-7% (inactive)
CCOC(=O)c1oc2cc(OCc3ccc(F)cc3)ccc2c(=O)c1-c1ccccc1OC	1.2% (inactive)
CCOC(=O)c1c(NC(=O)c2ccc(Br)cc2)sc(C)c1C	9.7% (inactive)
COC(=O)c1c(NC(=O)c2cc(OC)c(OC)c(OC)c2)sc(C)c1C	-10.3% (inactive)
